Consider 1 compound from the supplement of paper PMC11732987, “Enantioselective OTUD7B fragment discovery through chemoproteomics screening and high-throughput optimisation” (Communications Chemistry, 2025).

Molecules are shown by their SMILES. Unmarked numbers belong to inactive results.

Assay in all cases: log2 ratio of Biotin-Ahx-Ub-VS probe labelling (fragment/DMSO); higher = less target engagement (more negative = stronger competition), active = hit call of the paper (q ≤ 0.05, log2 ratio ≤ -1)
Common to all, as to details: compound concentration: 200 uM; treatment time: 3 h

One experiment has as its target T1, OTUD6B (UniProt Q8N6M0).
T1 sequence (whole entry): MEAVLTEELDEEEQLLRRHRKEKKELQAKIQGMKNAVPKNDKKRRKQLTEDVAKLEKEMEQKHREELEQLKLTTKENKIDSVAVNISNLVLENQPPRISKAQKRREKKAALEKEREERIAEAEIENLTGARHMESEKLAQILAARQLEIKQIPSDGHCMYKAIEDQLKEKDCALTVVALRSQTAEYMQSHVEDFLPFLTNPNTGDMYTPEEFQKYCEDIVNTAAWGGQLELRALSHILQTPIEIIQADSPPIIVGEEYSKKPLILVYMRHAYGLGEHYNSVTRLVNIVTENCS
In outline: (§1)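 HEK293T lysate in Tris/CHAPS/IGEPAL buffer with protease inhibitors (495 µg per sample) was given fragment at 200 µM or vehicle for 3 h, in triplicate. It then received Biotin-Ahx-Ub-VS at 0.5 µM final for 1 h. Labelled DUBs were NeutrAvidin-enriched, digested with LysC and trypsin, and run by diaPASEF LC-MS/MS. Values are average log2 fragment/vehicle ratios by unpaired t-test on global-median-normalised Spectronaut quantities of proteins with ≥2 unique peptides.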

Another experiment deals with T2, OTUD7B (UniProt Q6GQQ9).
T2 sequence (whole entry): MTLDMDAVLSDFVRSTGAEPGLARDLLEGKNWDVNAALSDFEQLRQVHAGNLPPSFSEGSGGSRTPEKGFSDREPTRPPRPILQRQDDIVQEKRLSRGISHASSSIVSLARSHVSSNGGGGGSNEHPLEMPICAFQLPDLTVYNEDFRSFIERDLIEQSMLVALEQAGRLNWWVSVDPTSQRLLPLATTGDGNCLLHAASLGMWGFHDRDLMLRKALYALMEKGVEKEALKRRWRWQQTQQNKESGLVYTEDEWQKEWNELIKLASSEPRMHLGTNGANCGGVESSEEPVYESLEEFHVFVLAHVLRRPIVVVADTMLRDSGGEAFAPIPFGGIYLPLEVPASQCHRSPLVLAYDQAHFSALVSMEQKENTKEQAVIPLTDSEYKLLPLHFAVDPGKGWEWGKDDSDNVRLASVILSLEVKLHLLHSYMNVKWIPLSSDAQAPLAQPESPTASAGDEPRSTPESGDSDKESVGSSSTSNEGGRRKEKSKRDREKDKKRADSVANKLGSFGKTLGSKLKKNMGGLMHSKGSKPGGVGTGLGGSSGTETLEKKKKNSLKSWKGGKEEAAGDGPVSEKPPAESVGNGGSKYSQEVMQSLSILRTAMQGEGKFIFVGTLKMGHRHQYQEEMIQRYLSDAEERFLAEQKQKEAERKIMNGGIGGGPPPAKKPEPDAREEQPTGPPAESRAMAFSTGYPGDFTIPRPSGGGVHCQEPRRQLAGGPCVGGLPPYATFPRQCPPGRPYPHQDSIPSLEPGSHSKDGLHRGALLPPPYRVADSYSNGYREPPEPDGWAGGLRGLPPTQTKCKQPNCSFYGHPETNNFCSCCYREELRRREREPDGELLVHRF
In outline: as §1

The next experiment has as its target PRPF8 (UniProt Q6P2Q9). In outline: as §1
Another experiment has as its target T3, PSMD7 (UniProt P51665).
T3 sequence (whole entry): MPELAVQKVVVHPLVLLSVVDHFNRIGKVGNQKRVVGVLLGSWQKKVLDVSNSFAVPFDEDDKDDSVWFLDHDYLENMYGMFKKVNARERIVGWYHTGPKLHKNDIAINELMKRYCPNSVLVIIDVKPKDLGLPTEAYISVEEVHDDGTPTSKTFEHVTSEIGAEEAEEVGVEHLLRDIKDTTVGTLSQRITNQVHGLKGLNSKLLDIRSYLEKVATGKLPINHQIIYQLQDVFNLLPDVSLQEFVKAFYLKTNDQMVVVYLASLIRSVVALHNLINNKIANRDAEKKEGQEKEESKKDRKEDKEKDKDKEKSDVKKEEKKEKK
In outline:
as §1

In another experiment the target is UCHL1 (UniProt P09936). In outline:
as §1

For a further experiment, the target named is T4, UCHL3 (UniProt P15374).
T4 sequence (whole entry): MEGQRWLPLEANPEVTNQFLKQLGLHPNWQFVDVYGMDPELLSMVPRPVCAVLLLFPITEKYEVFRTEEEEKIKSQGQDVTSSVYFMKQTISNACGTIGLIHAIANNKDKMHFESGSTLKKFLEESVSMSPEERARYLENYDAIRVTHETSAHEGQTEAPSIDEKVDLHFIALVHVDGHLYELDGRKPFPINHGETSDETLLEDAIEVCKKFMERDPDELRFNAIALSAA
In outline:
as §1

Another experiment concerns the target T5, UCHL5 (UniProt Q9Y5K5).
T5 sequence (whole entry): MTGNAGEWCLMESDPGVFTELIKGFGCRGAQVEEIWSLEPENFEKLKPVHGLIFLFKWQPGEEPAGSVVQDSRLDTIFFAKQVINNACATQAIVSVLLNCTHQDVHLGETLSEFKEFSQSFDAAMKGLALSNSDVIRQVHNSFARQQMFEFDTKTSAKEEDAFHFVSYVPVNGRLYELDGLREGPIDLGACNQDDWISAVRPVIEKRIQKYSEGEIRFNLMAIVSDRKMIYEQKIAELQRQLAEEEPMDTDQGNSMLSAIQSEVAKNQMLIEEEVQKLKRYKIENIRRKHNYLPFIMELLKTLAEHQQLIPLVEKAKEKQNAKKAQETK
In outline:
as §1

A further experiment addresses USP10 (UniProt Q14694). In outline:
as §1

For another experiment, the target named is T6, USP15 (UniProt Q9Y4E8).
T6 sequence (whole entry): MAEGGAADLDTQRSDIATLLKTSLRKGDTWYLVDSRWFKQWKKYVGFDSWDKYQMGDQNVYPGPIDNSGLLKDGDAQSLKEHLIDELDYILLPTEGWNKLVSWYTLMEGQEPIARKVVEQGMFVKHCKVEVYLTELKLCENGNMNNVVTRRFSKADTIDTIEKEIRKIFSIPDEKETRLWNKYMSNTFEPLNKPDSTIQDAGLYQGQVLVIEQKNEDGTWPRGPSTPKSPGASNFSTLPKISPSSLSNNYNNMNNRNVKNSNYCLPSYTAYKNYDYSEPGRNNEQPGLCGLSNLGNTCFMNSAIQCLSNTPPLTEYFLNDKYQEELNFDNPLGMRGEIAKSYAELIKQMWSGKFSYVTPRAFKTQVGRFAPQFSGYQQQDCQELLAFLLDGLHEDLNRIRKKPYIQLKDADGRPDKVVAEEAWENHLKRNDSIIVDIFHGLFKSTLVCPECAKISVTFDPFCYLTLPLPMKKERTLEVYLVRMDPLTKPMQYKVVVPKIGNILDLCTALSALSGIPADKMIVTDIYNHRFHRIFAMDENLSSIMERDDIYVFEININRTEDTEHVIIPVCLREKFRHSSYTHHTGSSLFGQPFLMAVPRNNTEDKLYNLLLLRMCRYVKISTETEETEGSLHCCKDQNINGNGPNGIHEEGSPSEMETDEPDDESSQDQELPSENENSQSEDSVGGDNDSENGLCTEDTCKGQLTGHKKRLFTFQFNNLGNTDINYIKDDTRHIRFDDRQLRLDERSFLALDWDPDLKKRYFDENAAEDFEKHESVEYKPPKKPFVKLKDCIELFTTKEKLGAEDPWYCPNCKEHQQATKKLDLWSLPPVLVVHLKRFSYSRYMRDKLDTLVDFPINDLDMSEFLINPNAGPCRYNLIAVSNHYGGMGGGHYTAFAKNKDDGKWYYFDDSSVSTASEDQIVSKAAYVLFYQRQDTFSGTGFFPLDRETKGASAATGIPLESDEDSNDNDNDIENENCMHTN
Put shortly: as §1

Chain of UCHL1 (P09936 whole entry, looked up): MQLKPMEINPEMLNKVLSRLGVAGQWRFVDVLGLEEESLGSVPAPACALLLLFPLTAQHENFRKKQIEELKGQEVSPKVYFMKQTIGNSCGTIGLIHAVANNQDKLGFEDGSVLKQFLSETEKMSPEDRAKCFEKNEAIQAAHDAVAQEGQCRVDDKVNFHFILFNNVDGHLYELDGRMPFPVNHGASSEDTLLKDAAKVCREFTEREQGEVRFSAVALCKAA
Chain of USP10 (Q14694 whole entry): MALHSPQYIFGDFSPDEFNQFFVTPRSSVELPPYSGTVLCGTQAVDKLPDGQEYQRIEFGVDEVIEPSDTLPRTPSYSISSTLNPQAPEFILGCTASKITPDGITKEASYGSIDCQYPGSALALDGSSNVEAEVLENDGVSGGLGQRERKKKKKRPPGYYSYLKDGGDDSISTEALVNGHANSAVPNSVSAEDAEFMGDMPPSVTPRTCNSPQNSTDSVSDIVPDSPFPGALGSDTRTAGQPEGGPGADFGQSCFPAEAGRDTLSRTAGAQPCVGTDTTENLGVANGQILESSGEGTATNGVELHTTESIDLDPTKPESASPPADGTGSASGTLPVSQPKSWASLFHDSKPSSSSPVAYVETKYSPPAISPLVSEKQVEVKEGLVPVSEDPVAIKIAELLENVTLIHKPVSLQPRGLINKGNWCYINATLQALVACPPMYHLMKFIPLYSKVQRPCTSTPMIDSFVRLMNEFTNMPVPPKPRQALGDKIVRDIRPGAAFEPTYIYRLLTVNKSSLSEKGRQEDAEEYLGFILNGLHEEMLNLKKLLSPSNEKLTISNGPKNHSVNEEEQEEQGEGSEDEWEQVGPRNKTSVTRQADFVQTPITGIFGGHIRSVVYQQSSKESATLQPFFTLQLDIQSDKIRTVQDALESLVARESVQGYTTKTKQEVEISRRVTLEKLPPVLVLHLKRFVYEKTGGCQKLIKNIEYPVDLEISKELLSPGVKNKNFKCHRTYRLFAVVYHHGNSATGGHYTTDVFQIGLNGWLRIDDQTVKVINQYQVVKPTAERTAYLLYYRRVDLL

Consider `O=C(CCl)NCC(=O)N1CCCC1`, for which the “log2 ratio of Biotin-Ahx-Ub-VS probe labelling” value with OTUD6B was -0.139; in the experiment with OTUD7B, -0.187; in the experiment with PRPF8, -0.0276; with PSMD7, -0.18; with UCHL1, -1.42 (active); in the experiment with UCHL3, 0.0513. Also, the entries for the “log2 ratio of Biotin-Ahx-Ub-VS probe labelling” value in the experiment with UCHL5, with USP10 and with USP15 were -0.323, -0.0856 and -0.0663, respectively.
